The text below walks through data of PMC4336329 (PLoS ONE, 2015).

The whole screen tested about 310,000 compounds, of which about 14,000 (4.5%) showed an effect of 50% or more. The effect is printed as a negative number. The sample as a whole holds a higher share of strong results than the screen did.
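Further: peak tail current of the secondary pulse compared with the same well before compound.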

The experiment deals with human ether-à-go-go-related gene (hERG) potassium channel (human, UniProt Q12809). As to the kind of experiment: primary screen, population patch clamp on CHO cells stably expressing hERG; higher = less effect of the substance.
Sequence of human ether-à-go-go-related gene (hERG) potassium channel (Q12809 whole entry, looked up): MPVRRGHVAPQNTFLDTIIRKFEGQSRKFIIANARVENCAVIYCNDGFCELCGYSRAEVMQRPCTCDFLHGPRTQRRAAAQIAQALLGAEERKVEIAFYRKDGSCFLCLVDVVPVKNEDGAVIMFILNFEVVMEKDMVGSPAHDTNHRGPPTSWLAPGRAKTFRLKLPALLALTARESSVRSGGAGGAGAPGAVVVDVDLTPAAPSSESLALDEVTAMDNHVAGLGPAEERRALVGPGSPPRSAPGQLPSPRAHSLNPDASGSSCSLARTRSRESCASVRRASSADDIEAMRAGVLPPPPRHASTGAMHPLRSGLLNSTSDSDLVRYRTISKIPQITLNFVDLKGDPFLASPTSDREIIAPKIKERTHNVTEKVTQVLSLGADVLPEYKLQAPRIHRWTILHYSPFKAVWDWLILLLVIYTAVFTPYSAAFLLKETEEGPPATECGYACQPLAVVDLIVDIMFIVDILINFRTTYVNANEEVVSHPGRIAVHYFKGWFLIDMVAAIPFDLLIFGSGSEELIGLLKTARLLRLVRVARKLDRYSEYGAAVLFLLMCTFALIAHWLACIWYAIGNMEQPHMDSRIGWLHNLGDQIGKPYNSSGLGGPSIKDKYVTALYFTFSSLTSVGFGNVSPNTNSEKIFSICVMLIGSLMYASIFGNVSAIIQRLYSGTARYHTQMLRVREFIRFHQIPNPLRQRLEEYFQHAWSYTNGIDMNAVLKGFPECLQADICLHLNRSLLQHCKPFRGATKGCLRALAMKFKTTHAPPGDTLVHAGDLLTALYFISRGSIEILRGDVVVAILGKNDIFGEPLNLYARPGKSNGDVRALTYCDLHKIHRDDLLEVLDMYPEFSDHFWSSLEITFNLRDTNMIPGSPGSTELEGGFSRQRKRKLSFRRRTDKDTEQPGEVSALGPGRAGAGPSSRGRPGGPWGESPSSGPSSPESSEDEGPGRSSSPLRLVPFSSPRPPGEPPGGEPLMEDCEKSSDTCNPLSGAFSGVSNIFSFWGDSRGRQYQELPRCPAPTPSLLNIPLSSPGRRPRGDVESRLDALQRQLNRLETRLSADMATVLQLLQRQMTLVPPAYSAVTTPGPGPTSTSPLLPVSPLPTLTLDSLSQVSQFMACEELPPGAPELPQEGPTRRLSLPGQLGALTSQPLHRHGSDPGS
With `CN1CCN(C(=O)/C(=C\c2cccs2)NC(=O)c2ccco2)CC1`, the “hERG current change (%, negative = inhibition) at 10uM” value is listed as -67.4%.

For `NC(=O)CC(NC(=O)Cc1cccc2ccccc12)c1ccc(NCCN2CCCCC2)c([N+](=O)[O-])c1` (stereo not shown), the “hERG current change (%, negative = inhibition) at 10uM” value worked out at 7.38%.

Take `O=C(c1cc(-c2ccncc2)nc2ccc(Br)cc12)N1CCN(Cc2ccc3c(c2)OCO3)CC1`: the “hERG current change (%, negative = inhibition) at 10uM” value is -56.5%.

On to `Cc1cc(Cl)ccc1OCC(=O)N1CCCCC1`, for which the “hERG current change (%, negative = inhibition) at 10uM” value is given as -0.846%.

In the case of `O=C(Nc1cccc(F)c1)NC1CCN(Cc2ccccc2)CC1`, the “hERG current change (%, negative = inhibition) at 10uM” value is listed as -56.4%.

On to `COc1ccc(-c2nc(C)ncc2-c2csc(C)n2)c(O)c1`, for which the “hERG current change (%, negative = inhibition) at 10uM” value was 11%.

With `Br.C=CCN1CCc2c(cc(O)c(O)c2Cl)C(c2ccccc2)C1` (stereo not shown), the “hERG current change (%, negative = inhibition) at 10uM” value is listed as -41%.

Consider `COc1cc(NC(=O)CN2C(=O)NC3(CCOc4ccccc43)C2=O)cc(OC)c1` (stereo not shown), for which the “hERG current change (%, negative = inhibition) at 10uM” value is -3.2%.

`Cc1c(NC(=O)/C(C#N)=C/c2ccc(-c3cccc(Cl)c3)o2)c(=O)n(-c2ccccc2)n1C`: the “hERG current change (%, negative = inhibition) at 10uM” value was -24.5%.

Take `Cc1c(CCC(=O)NCCCn2ccnc2)c(=O)oc2cc3occ(C(C)(C)C)c3cc12`: the “hERG current change (%, negative = inhibition) at 10uM” value was -77.7%.

Regarding `CCOCCCNC(=O)C1CCN(S(=O)(=O)c2ccc3nc4c(c(C(=O)O)c3c2)CCCCC4)CC1`, the “hERG current change (%, negative = inhibition) at 10uM” value was 49.4%.

With `CC(=O)c1ccc(N2CCN(CC(O)COC(c3ccccc3)c3ccccc3)CC2)cc1` (stereo not shown), the “hERG current change (%, negative = inhibition) at 10uM” value is -66.5%.

`C=CCc1ccc(OCCCN2CCCC(C)C2)c(OC)c1.O=C(O)C(=O)O` (stereo not shown): the “hERG current change (%, negative = inhibition) at 10uM” value is listed as -65.8%.

With `O=c1[nH]c(O)c(N=Nc2ccc3c(c2)OCCO3)c(=O)[nH]1`, the “hERG current change (%, negative = inhibition) at 10uM” value worked out at 14.2%.

In the case of `Cc1c(C(=O)N(C)C)sc2nc(-c3ccccn3)[nH]c(=O)c12`, the “hERG current change (%, negative = inhibition) at 10uM” value is reported as -2.71%.

As for `COc1cccc2cc(C(=O)N3CCN(C(=O)c4ccccc4)CC3)c(=O)oc12`, the “hERG current change (%, negative = inhibition) at 10uM” value came out at 7.71%.

With `COc1cccc(OCc2cc(C(=O)N3CCN(c4ccccc4OC)CC3)no2)c1`, the “hERG current change (%, negative = inhibition) at 10uM” value was 6.19%.

Regarding `CCOC(=O)c1sc(=S)n(C)c1C`, the “hERG current change (%, negative = inhibition) at 10uM” value is given as 12%.

Take `O=C(O)CC1(CC(=O)Nc2ccc(Cl)cc2C(=O)c2ccccc2)CCCC1`: the “hERG current change (%, negative = inhibition) at 10uM” value is 6.78%.

In the case of `Cc1ccc(CS(=O)Cc2ccc(C(=O)NCc3ccccc3)o2)cc1` (stereo not shown), the “hERG current change (%, negative = inhibition) at 10uM” value is 11%.

In the case of `COc1ccc(C(CNC(=O)c2cccc(S(=O)(=O)N(C)c3ccccc3)c2)N2CCCC2)cc1` (stereo not shown), the “hERG current change (%, negative = inhibition) at 10uM” value was -60.2%.

Regarding `CCOC(=O)c1ccc(-n2ccnc2)c(NC(=O)c2ccc(Cl)cc2)c1`, the “hERG current change (%, negative = inhibition) at 10uM” value is recorded as -66.2%.

As for `Cc1cccc(C)c1NC(=O)CN1C(=O)COc2ccccc21`, the “hERG current change (%, negative = inhibition) at 10uM” value is recorded as 10.5%.

For `Cc1nc(Nc2cccc(C(C)O)c2)c2nnn(Cc3ccc(F)cc3)c2n1` (stereo not shown), the “hERG current change (%, negative = inhibition) at 10uM” value is 5.08%.

Regarding `CC(C)n1nc(C(=O)Nc2ccc3c(c2)OCO3)c2ccccc2c1=O`, the “hERG current change (%, negative = inhibition) at 10uM” value is 11%.

Take `COc1ccc(/C=N/NC(=O)c2cccc([N+](=O)[O-])c2)cc1OC`: the “hERG current change (%, negative = inhibition) at 10uM” value is recorded as 5.28%.

As for `Cc1cc(C)nc(OC(C(=O)O)C(OCCc2ccccc2)(c2ccccc2)c2ccccc2)n1` (stereo not shown), the “hERG current change (%, negative = inhibition) at 10uM” value was 16.3%.

As to `Cc1cc(C)nc(NC(=O)CCC2CCCC2)c1`, the “hERG current change (%, negative = inhibition) at 10uM” value is -4.11%.

With `COc1ccc(NC(=O)CN(C2CCCCC2)S(C)(=O)=O)cc1Cl`, the “hERG current change (%, negative = inhibition) at 10uM” value is -18.4%.

On to `COc1ccc(CNC(=O)C/C(C)=N/NC(=O)c2ccc(OC)cc2OC)cc1`, for which the “hERG current change (%, negative = inhibition) at 10uM” value is -10.5%.

For `O=C(c1c(F)cccc1F)N1CCCC(c2nc(-c3ccc(F)cc3)no2)C1` (stereo not shown), the “hERG current change (%, negative = inhibition) at 10uM” value was -6.69%.

Take `Cc1ccccc1CN1CCN(CC(=O)NCc2ccccc2)CC1`: the “hERG current change (%, negative = inhibition) at 10uM” value is -22.8%.

As for `CCC12CN3CCN(CC(C3)/C1=N/NC(N)=O)C2`, the “hERG current change (%, negative = inhibition) at 10uM” value came to 21%.

For the compound `CCOC(=O)N1CCN(S(=O)(=O)c2cc3c(cc2C)NC(=O)CO3)CC1`, the “hERG current change (%, negative = inhibition) at 10uM” value is recorded as -36.2%.

For `Cc1cc(C)cc(-n2ncc3c2CCCC3NC(=O)C2CCC2)c1` (stereo not shown), the “hERG current change (%, negative = inhibition) at 10uM” value is -76%.

As for `CC(Oc1ccccc1)C(=O)N1CCN(c2ccc(N3CCCCCC3)nn2)CC1` (stereo not shown), the “hERG current change (%, negative = inhibition) at 10uM” value is -52.7%.

In the case of `CCOc1ccc2ncc(C(=O)c3ccc(OC)cc3)c(N3CCN(CC)CC3)c2c1`, the “hERG current change (%, negative = inhibition) at 10uM” value was -74.5%.

In the case of `CSc1nc(N2CCN(C)CC2)c2ccccc2n1`, the “hERG current change (%, negative = inhibition) at 10uM” value is on record as -49.1%.

Turning to `C=CCn1c(Oc2ccccc2F)nc2c1c(=O)n(C)c(=O)n2C`, the “hERG current change (%, negative = inhibition) at 10uM” value was 2.59%.

`CCc1ccc(NC(=O)CCn2c(=O)oc3ccccc32)cc1`: the “hERG current change (%, negative = inhibition) at 10uM” value is -10.1%.

In the case of `O=c1[nH]c(CN2CCCC2)nc2sc3c(c12)CCC3`, the “hERG current change (%, negative = inhibition) at 10uM” value is 20.5%.

Take `OCc1nc2ccccc2n1CC(O)COc1ccccc1` (stereo not shown): the “hERG current change (%, negative = inhibition) at 10uM” value is on record as 6.25%.

Consider `Cc1cccc(-c2cc3nc(C)cc(C)n3n2)c1`, for which the “hERG current change (%, negative = inhibition) at 10uM” value is on record as 2.6%.

For the compound `Cc1cc(Br)c(NC(=O)Cn2c([N+](=O)[O-])cnc2C)cc1C`, the “hERG current change (%, negative = inhibition) at 10uM” value is recorded as 4.01%.

`Cc1cc(NC(=O)c2nn3cccnc3c2Cl)no1`: the “hERG current change (%, negative = inhibition) at 10uM” value is 6.12%.

On to `COc1ccc2nc(NC(=O)C3CC(=O)N(c4ccccc4)C3)sc2c1` (stereo not shown), for which the “hERG current change (%, negative = inhibition) at 10uM” value is recorded as -51.7%.

In the case of `Cc1ccc(OCC(=O)NCCN2CCN(C(=O)COc3ccc(C)cc3)CC2)cc1`, the “hERG current change (%, negative = inhibition) at 10uM” value was -65.9%.

As for `COc1ccc(N(CC(=O)NCc2cccnc2)S(=O)(=O)c2ccccc2)c(OC)c1`, the “hERG current change (%, negative = inhibition) at 10uM” value is on record as -8.52%.

For `C/C(CC(=O)Nc1cc(Cl)ccc1Cl)=N\NC(=O)c1ccco1`, the “hERG current change (%, negative = inhibition) at 10uM” value was -6.6%.
